Laboratory results reported in PubChem BioAssay (Tox21).
Records with an inconclusive call do not appear. A number with no mark means an inactive call. Calls of active or inactive are those of the source. Unless noted, calls follow the shape of the dose curve; as a rule, active = well fitted cell-killing curve with a large enough effect in the repeat runs; inconclusive = weak or mixed curves; inactive = no such curve, though single readings can be large or run the other way.

System: not listed separately
Assay: qHTS assay to identify small molecule agonists of the peroxisome proliferator-activated receptor delta (PPARd) signaling pathway - cell viability counter screen (AID 743211); also: nearly all actives have a fitted effect of over 55% in size
Settings: PPARd-bla HEK293H viability, CellTiter-Glo luminescence, 17 h; series mostly up to 62.6 µM; activity change, negative = cytotoxicity: at the top concentration
Summary of the method: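 HEK293H PPARd-bla, 3000 cells/well; 5 h preincubation 37C/5% CO2; cpd in DMSO, 17 h 37C; B/G FRET substrate 2 h RT; CellTiter-Glo 30 min RT, luminescence.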
% is scaled to controls: 0 for no effect and ±100 for the full control effect.

| SMILES | outcome | activity change, negative = cytotoxicity |
| --- | --- | --- |
| C=C(C)C(=O)O[C@H]1C[C@@H]2CC[C@@]1(C)C2(C)C | inactive |  |
| O=S1(=O)CC=CC1 | inactive |  |
| Oc1cccc2ccccc12 | inactive |  |
| CC(=O)c1ccccc1 | inactive |  |
| C=C(C)C(=O)OCCOCCOCCOC(=O)C(=C)C | inactive |  |
| O=C(O)CCCCCCCCCCC(=O)O | inactive |  |
| O=c1[nH]c(=O)n([C@H]2CCCO2)cc1F | inactive |  |
| CC(C)c1ccc(S(=O)(=O)O)cc1 | inactive |  |
| O=[N+]([O-])c1ccc(/C=C/c2ccc([N+](=O)[O-])cc2S(=O)(=O)O)c(S(=O)(=O)O)c1 | inactive |  |
| O=C=NCCCCCCN=C=O | inactive |  |
| OCc1cccnc1 |  | 7.03% [at 81.1 µM] |
| COc1ccc2cc([C@H](C)C(=O)O)ccc2c1 | inactive |  |
| C[Si](O[Si](C)(C)C)O[Si](C)(C)C | inactive |  |
| C/C=C1/CC2C=CC1C2 (configuration not stated) | inactive |  |
| CC1CCC2CC1C2(C)C (configuration not stated) | inactive |  |
| O=C(CC(C(=O)OC1CCCCC1)S(=O)(=O)O)OC1CCCCC1 (configuration not stated) | inactive |  |
| C[C@H]1C[C@H]2[C@@H]3CCC4=CC(=O)C=C[C@]4(C)[C@@]3(F)[C@@H](O)C[C@]2(C)[C@@]1(O)C(=O)CO | inactive |  |
| c1ccc2c(c1)ccc1ccccc12 |  | 18.4% |
| CCN(CC)CCCC(C)Nc1ccnc2cc(Cl)ccc12 (configuration not stated) | inactive |  |
| CCCCCC/C(C=O)=C\c1ccccc1 | inactive |  |

| SMILES | outcome | activity change, negative = cytotoxicity |
| --- | --- | --- |
| C=C(C)C(=O)Nc1ccc(Cl)c(Cl)c1 | inactive |  |
| CCCCC(CC)COC(=O)C(C#N)=C(c1ccccc1)c1ccccc1 (configuration not stated) | inactive |  |
| CCCCCCCCCCCCOCCO | inactive |  |
| OCCOCCOCCO | inactive |  |
| CN(C)CCCN | inactive |  |
| CCCCN(CCCC)CCCC | inactive |  |
| O=C(O)c1ccccc1C(c1ccc(O)cc1)c1ccc(O)cc1 |  | -3.73% |
| CCCCCC1=CCCC1=O | inactive |  |
| O=C(O)c1ccc2c(c1)C(=O)OC2=O | inactive |  |
| N[C@@H](Cc1cc(I)c(Oc2cc(I)c(O)c(I)c2)c(I)c1)C(=O)O | inactive |  |
| O=C(O)c1cc(O)c(O)c(O)c1 |  | -3% |
| c1c[nH]cn1 | inactive |  |
| c1ccc2scnc2c1 | inactive |  |
| CC(=O)Nc1ccccc1 | inactive |  |
| C#CCN(C)Cc1ccccc1 | inactive |  |
| CCCCCCCCCC | inactive |  |
| O=C(O)[C@H](O)[C@@H](O)[C@H](O)[C@H](O)CO | inactive |  |
| O=C(Oc1ccccc1)c1ccccc1 | inactive |  |
| CC(c1cc2ccccc2s1)N(O)C(N)=O (configuration not stated) | inactive |  |

Target: Peroxisome proliferator-activated receptor delta (Homo sapiens) (UniProt Q03181)
Assay: qHTS assay to identify small molecule agonists of the peroxisome proliferator-activated receptor delta (PPARd) signaling pathway (AID 743212; calls by dose curve;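 also: HEK293H cells with PPARd UAS beta-lactamase reporter GeneBLAzer system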)
Settings: HEK293H PPARd-UAS-bla, beta-lactamase FRET ratio, 17 h; series mostly up to 62.6 µM; activation: at the top concentration
Summary of the method: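 A PPARd-bla HEK293H line with beta-lactamase under an Upstream Activator Sequence is treated with compounds at 37 C. Substrate loading for 2 h at room temperature precedes the fluorescence measurement.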

Peroxisome proliferator-activated receptor delta (Homo sapiens), sequence (Q03181 whole entry, looked up): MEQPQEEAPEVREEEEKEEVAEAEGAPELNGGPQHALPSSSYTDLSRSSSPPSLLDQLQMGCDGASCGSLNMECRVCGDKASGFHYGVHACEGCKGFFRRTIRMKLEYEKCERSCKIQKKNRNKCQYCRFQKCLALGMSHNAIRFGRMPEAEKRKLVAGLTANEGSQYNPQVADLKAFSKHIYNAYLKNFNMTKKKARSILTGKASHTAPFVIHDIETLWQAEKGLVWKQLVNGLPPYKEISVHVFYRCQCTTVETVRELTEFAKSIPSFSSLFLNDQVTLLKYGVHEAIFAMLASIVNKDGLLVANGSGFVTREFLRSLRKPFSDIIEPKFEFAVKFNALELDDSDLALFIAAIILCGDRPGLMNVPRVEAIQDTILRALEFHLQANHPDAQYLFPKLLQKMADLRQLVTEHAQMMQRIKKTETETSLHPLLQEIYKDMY

| SMILES | outcome | activation [%] |
| --- | --- | --- |
| C=C(C)C(=O)O[C@H]1C[C@@H]2CC[C@@]1(C)C2(C)C | inactive |  |
| O=S1(=O)CC=CC1 |  | 1.03 |
| CC(=O)c1ccccc1 | inactive |  |
| O=C(O)CCCCCCCCCCC(=O)O | inactive |  |
| O=c1[nH]c(=O)n([C@H]2CCCO2)cc1F | inactive |  |
| O=C=NCCCCCCN=C=O | inactive |  |
| OCc1cccnc1 | inactive |  |
| C[Si](O[Si](C)(C)C)O[Si](C)(C)C | inactive |  |
| C/C=C1/CC2C=CC1C2 (configuration not stated) | inactive |  |
| O=C(CC(C(=O)OC1CCCCC1)S(=O)(=O)O)OC1CCCCC1 (configuration not stated) | inactive |  |
| C[C@H]1C[C@H]2[C@@H]3CCC4=CC(=O)C=C[C@]4(C)[C@@]3(F)[C@@H](O)C[C@]2(C)[C@@]1(O)C(=O)CO | inactive |  |
| c1ccc2c(c1)ccc1ccccc12 | inactive |  |
| CCN(CC)CCCC(C)Nc1ccnc2cc(Cl)ccc12 (configuration not stated) | inactive |  |
| CCCCCC/C(C=O)=C\c1ccccc1 | inactive |  |
| CCCCC(CC)COC(=O)C(C#N)=C(c1ccccc1)c1ccccc1 (configuration not stated) | inactive |  |
| CN(C)CCCN | inactive |  |
| CCCCN(CCCC)CCCC | inactive |  |
| O=C(O)c1ccccc1C(c1ccc(O)cc1)c1ccc(O)cc1 |  | -1.52 |
| CCCCCC1=CCCC1=O | inactive |  |
| N[C@@H](Cc1cc(I)c(Oc2cc(I)c(O)c(I)c2)c(I)c1)C(=O)O | inactive |  |
| O=C(O)c1cc(O)c(O)c(O)c1 |  | 1.74 |
| c1c[nH]cn1 | inactive |  |
| c1ccc2scnc2c1 | inactive |  |
| CC(=O)Nc1ccccc1 | inactive |  |
| C#CCN(C)Cc1ccccc1 |  | -7.47 |
| CCCCCCCCCC | inactive |  |
| O=C(O)[C@H](O)[C@@H](O)[C@H](O)[C@H](O)CO |  | 1.24 |
| O=C(Oc1ccccc1)c1ccccc1 | inactive |  |
| CC(c1cc2ccccc2s1)N(O)C(N)=O (configuration not stated) | inactive |  |

System: not listed separately
Assay: qHTS assay to identify small molecule antagonists of the peroxisome proliferator-activated receptor delta (PPARd) signaling pathway - cell viability counter screen (AID 743213); also: nearly all actives have a fitted effect of over 50% in size
Settings: PPARd-bla HEK293H viability, CellTiter-Glo luminescence, 17 h; series mostly up to 62 µM; viability change, negative = cytotoxic: at the top concentration
Summary of the method: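 HEK293H cells with the PPARd UAS-bla reporter, co-treated 17 h at 37 C with compounds and L165041 (300 nM final), were lysed with CellTiter-Glo. Luminescence indicated viable cell content.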

| SMILES | outcome | viability change, negative = cytotoxic |
| --- | --- | --- |
| C=C(C)C(=O)O[C@H]1C[C@@H]2CC[C@@]1(C)C2(C)C | inactive |  |
| O=S1(=O)CC=CC1 | inactive |  |
| Oc1cccc2ccccc12 | inactive |  |
| CC(=O)c1ccccc1 | inactive |  |
| C=C(C)C(=O)OCCOCCOCCOC(=O)C(=C)C | inactive |  |
| O=C(O)CCCCCCCCCCC(=O)O | inactive |  |
| O=c1[nH]c(=O)n([C@H]2CCCO2)cc1F | inactive |  |
| CC(C)c1ccc(S(=O)(=O)O)cc1 | inactive |  |
| O=[N+]([O-])c1ccc(/C=C/c2ccc([N+](=O)[O-])cc2S(=O)(=O)O)c(S(=O)(=O)O)c1 | inactive |  |
| O=C=NCCCCCCN=C=O | inactive |  |
| OCc1cccnc1 |  | 3.17% |
| COc1ccc2cc([C@H](C)C(=O)O)ccc2c1 | inactive |  |
| C[Si](O[Si](C)(C)C)O[Si](C)(C)C | inactive |  |
| C/C=C1/CC2C=CC1C2 (configuration not stated) | inactive |  |
| CC1CCC2CC1C2(C)C (configuration not stated) | inactive |  |
| O=C(CC(C(=O)OC1CCCCC1)S(=O)(=O)O)OC1CCCCC1 (configuration not stated) | inactive |  |
| C[C@H]1C[C@H]2[C@@H]3CCC4=CC(=O)C=C[C@]4(C)[C@@]3(F)[C@@H](O)C[C@]2(C)[C@@]1(O)C(=O)CO | inactive |  |
| c1ccc2c(c1)ccc1ccccc12 | inactive |  |
| CCN(CC)CCCC(C)Nc1ccnc2cc(Cl)ccc12 (configuration not stated) |  | -17.6% [at 6.26 µM] |
| CCCCCC/C(C=O)=C\c1ccccc1 |  | 16.8% |

| SMILES | outcome | viability change, negative = cytotoxic |
| --- | --- | --- |
| C=C(C)C(=O)Nc1ccc(Cl)c(Cl)c1 | inactive |  |
| CCCCC(CC)COC(=O)C(C#N)=C(c1ccccc1)c1ccccc1 (configuration not stated) | inactive |  |
| CCCCCCCCCCCCOCCO | inactive |  |
| OCCOCCOCCO |  | -0.791% |
| CN(C)CCCN |  | -16.6% |
| CCCCN(CCCC)CCCC | inactive |  |
| O=C(O)c1ccccc1C(c1ccc(O)cc1)c1ccc(O)cc1 |  | -1.02% |
| CCCCCC1=CCCC1=O | inactive |  |
| O=C(O)c1ccc2c(c1)C(=O)OC2=O |  | -6.89% |
| N[C@@H](Cc1cc(I)c(Oc2cc(I)c(O)c(I)c2)c(I)c1)C(=O)O |  | 1.19% |
| O=C(O)c1cc(O)c(O)c(O)c1 |  | 7.65% |
| c1c[nH]cn1 | inactive |  |
| c1ccc2scnc2c1 | inactive |  |
| CC(=O)Nc1ccccc1 | inactive |  |
| C#CCN(C)Cc1ccccc1 |  | 16% |
| CCCCCCCCCC | inactive |  |
| O=C(O)[C@H](O)[C@@H](O)[C@H](O)[C@H](O)CO | inactive |  |
| O=C(Oc1ccccc1)c1ccccc1 | inactive |  |
| CC(c1cc2ccccc2s1)N(O)C(N)=O (configuration not stated) | inactive |  |
